From PubChem BioAssay (NCATS)
A number with no mark means an inactive call. Results filed as inconclusive are left out. The source made the active and inactive calls. Unless noted, calls follow the shape of the full dose curve.

Test: qHTS Assay for Identification of Small Molecule Agonists for NFkB Signaling Pathway. (AID 624478; active = well fitted curve in the direction sought with a large enough effect;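 also: compounds tested together with TNF alpha at its EC50 of 10 pM; 0% is about no effect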)
Settings: NFkB pathway reporter cell assay, agonist mode, cells co-stimulated with 10 pM TNF alpha; series mostly up to 46.1 µM; activation: at the top concentration
Method in brief: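 Assay medium contained 0.5% FBS and 10 mM HEPES pH 7.3. Compounds were added together with TNF alpha (10 pM final), incubated 5 h at 37 C, and the beta-lactamase signal was measured fluorometrically.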

Row | Compound | activation
1 | COc1cc2nccc(Oc3ccc(NC(=O)C4(C(=O)Nc5ccc(F)cc5)CC4)cc3)c2cc1OC | 5.5%
2 | N#CCNC(=O)c1ccc(-c2ccnc(Nc3ccc(N4CCOCC4)cc3)n2)cc1 | -1.37%
3 | O=c1[nH]nc(Sc2ncc([N+](=O)[O-])s2)n1-c1ccc2c(c1)OCCO2 | 22.9%
4 | O=C(c1ccc(Nc2nccc(-c3cc4ccccc4s3)n2)cc1)N1CCC(N2CCCC2)CC1 | 4.33%
5 | Cc1cc(Nc2cc(N3CCN(C)CC3)nc(Sc3ccc(NC(=O)C4CC4)cc3)n2)n[nH]1 | -0.538%
6 | Nc1ccc(C(=O)c2cc3c(ccc4ccccc43)[nH]2)cc1 | -1.15%
7 | Cn1cncc1[C@@](N)(c1ccc(Cl)cc1)c1ccc2c(c1)c(-c1cccc(Cl)c1)cc(=O)n2C | 21.3%
8 | Fc1cc(-c2cccc3ncc(-c4cnn(C5CCNCC5)c4)nc23)cc(F)c1CN1CCOCC1 | 3.59%
9 | C=CC(=O)Nc1cccc(Oc2nc(Nc3ccc(N4CCN(C)CC4)cc3OC)ncc2Cl)c1 | 3.99%
10 | Cc1cnc(Nc2ccc(F)cc2Cl)nc1-c1c[nH]c(C(=O)N[C@H](CO)c2cccc(Cl)c2)c1 | 0.44%
11 | CC(C)(C)c1cc(NC(=O)Nc2ccc(-c3cn4c(n3)sc3cc(OCCN5CCOCC5)ccc34)cc2)no1 | 18.2%
12 | CC(=O)OCC(=O)[C@@]1(O)[C@H](C)C[C@H]2[C@@H]3C=C(C)C4=Cc5c(cnn5-c5ccccc5)C[C@]4(C)[C@@H]3[C@@H](O)C[C@@]21C | -2.97%
13 | c1cc(-c2cnn3cc(-c4ccc(OCCN5CCCCC5)cc4)cnc23)ccn1 | 0.889%
14 | CNc1nccc(-c2cccnc2Oc2cc(C(=O)Nc3cccc(C(F)(F)F)c3)ccc2C)n1 | -0.617%

Test: qHTS Assay for Identification of Small Molecule Antagonists for NFkB Signaling Pathway. (AID 624479); also: potency is read from the fitted curve at half-maximal effect; as to activity change, negative = inhibition: % is scaled to controls: 0 for no effect and ±100 for the full control effect
Settings: NFkB pathway reporter cell assay, antagonist mode; series mostly up to 38.3 µM; activity change, negative = inhibition: at the top concentration

Row | Compound | Potency | activity change, negative = inhibition
15 | COc1cc2nccc(Oc3ccc(NC(=O)C4(C(=O)Nc5ccc(F)cc5)CC4)cc3)c2cc1OC | 16.8 µM (active) | 
16 | CC(=O)c1c(C)c2cnc(Nc3ccc(N4CCNCC4)cn3)nc2n(C2CCCC2)c1=O | 16.8 µM (active) | 
17 | Cc1cc(Nc2cc(NC(=O)c3c(Cl)cccc3Cl)ccn2)nc(N)n1 | 0.266 µM (active) | 
18 | COc1cc(=C2C=c3ccccc3=N2)[nH]c1=Cc1[nH]c(C)cc1C |  | -0.284%
19 | CC(C)(C)c1cc(C(C)(C)C)c(NC(=O)c2c[nH]c3ccccc3c2=O)cc1O | 23.7 µM (active) | 
20 | N#CCNC(=O)c1ccc(-c2ccnc(Nc3ccc(N4CCOCC4)cc3)n2)cc1 | 0.668 µM (active) | 
21 | O=c1[nH]nc(Sc2ncc([N+](=O)[O-])s2)n1-c1ccc2c(c1)OCCO2 | 23.7 µM (active) | 
22 | O=C(c1ccc(Nc2nccc(-c3cc4ccccc4s3)n2)cc1)N1CCC(N2CCCC2)CC1 | 0.266 µM (active) | 
23 | COc1cc(C(C)C)c2c(c1)S(=O)(=O)N(COc1cc(=O)n3cccc(OCCN4CCCCC4)c3n1)C2=O | 14.9 µM (active) | 
24 | O=C(O)c1ccc2c(c1)nc(Nc1cccc(Cl)c1)c1ccncc12 | 0.298 µM (active) | 
25 | CC(C)(C)OC(=O)Nc1ccc(-c2cc(C(=O)NCCCCCCC(=O)NO)no2)cc1 |  | -24.6%
26 | Nc1ccc(C(=O)c2cc3c(ccc4ccccc43)[nH]2)cc1 | 14.9 µM (active) | 
27 | Cn1c(=O)n(-c2ccc(C(C)(C)C#N)cc2)c2c3cc(-c4cnc5ccccc5c4)ccc3ncc21 |  | 2.82%
28 | C=CC(=O)Nc1cccc(Oc2nc(Nc3ccc(N4CCN(C)CC4)cc3OC)ncc2Cl)c1 |  | -20.9%
29 | CCC(=C(c1ccccc1)c1ccc(OCCN(C)C)cc1)c1ccccc1 | 21.1 µM (active) | 
30 | CC(C)(C)c1cc(NC(=O)Nc2ccc(-c3cn4c(n3)sc3cc(OCCN5CCOCC5)ccc34)cc2)no1 | 13.3 µM (active) | 
31 | Cc1ccc(C(N)=O)cc1Nc1nccc(-c2cn(C(C)C)c3cnccc23)n1 | 0.421 µM (active) | 
32 | C[C@@H](Oc1cc(-n2cnc3ccc(CN4CCN(C)CC4)cc32)sc1C(N)=O)c1ccccc1C(F)(F)F |  | -26.3%
33 | CNc1nccc(-c2cccnc2Oc2cc(C(=O)Nc3cccc(C(F)(F)F)c3)ccc2C)n1 | 13.3 µM (active) | 
